In PubChem BioAssay (NCATS):
Results filed as inconclusive are left out. Calls of active or inactive are those of the source. Unless noted, calls follow the shape of the full dose curve.

Key:
[1] = biological target: Bile acid receptor (Homo sapiens) (UniProt Q96RI1); test: qHTS assay for small molecule agonists of farnesoid X receptor signaling (AID 588527); details: HEK293T FXR-UAS-bla, beta-lactamase ratio, 16 h; activation: stronger effect = higher value;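 also: series mostly up to about 77 µM; 0% = vehicle basal and 100% = reference agonist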
In short: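 FXR-UAS-bla HEK293T, 10% dialyzed FBS; cpds up to 92 uM titration, 16 h 37 C; CCF4 dye 2 h RT; fluorescence. Normalized to chenodeoxycholic acid 100 uM (100%) and DMSO (0%); Hill fit gives EC50, efficacy.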

[2] = biological target: Peroxisome proliferator-activated receptor delta (Homo sapiens) (UniProt Q03181); test: qHTS assay for small molecule agonists of peroxisome proliferator-activated receptor delta signaling (AID 588534);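 also: 0% = DMSO basal wells and 100% = positive control agonist at 10 µM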
In short: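 Cells carrying a PPAR-delta beta-lactamase reporter were treated with compounds for 18 h at 37 °C in agonist mode. CCF4 fluorescence was read after 2 h; EC50 and efficacy from Hill fits.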

[3] = biological target: Glucocorticoid receptor (Homo sapiens) (UniProt P04150); test: qHTS assay for small molecule agonists of glucocorticoid receptor signaling (AID 588532; active = well fitted curve in the direction sought with a large enough effect in the signal ratio, with a control signal flat; the % refers to the signal ratio;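 also: 100% = dexamethasone at 0.1 µM and 0% = DMSO only wells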); details: HeLa MMTV-bla, beta-lactamase ratio, agonist, 18 h; activation: stronger effect = higher value, percent of dexamethasone control, DMSO zero
In short: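 Stimulation of a glucocorticoid response element-driven beta-lactamase gene was measured in HeLa cells. Responses were scaled between DMSO basal and 0.1 uM dexamethasone, then fitted for half-maximal stimulation.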

[4] = biological target: Vitamin D3 receptor (Homo sapiens) (UniProt P11473); test: qHTS assay for small molecule antagonists of vitamin D receptor signaling (AID 588541); also: potency is read from the fitted curve at half-maximal effect
In short: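 VDR-UAS-bla HEK293T cells (2000/well, 2% charcoal-stripped FBS) were treated with titrated compounds plus 1-alpha,25-dihydroxyvitamin D3 (50 nM or 3 nM final) for 16 h at 37 C. CCF4 beta-lactamase fluorescence was read; Hill fits gave IC50.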

[5] = qHTS assay for small molecule agonists of retinoid X receptor alpha signaling (AID 588544); details: HEK293T RXRa-UAS-bla, beta-lactamase reporter, 18 h; 530 nm emission; also: potency is read from the fitted curve at half-maximal effect;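 as to activation: 0% = DMSO basal wells and 100% = reference agonist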
[6] = biological target: Retinoic acid receptor RXR-alpha (Homo sapiens) (UniProt P19793); test: as above
[7] = qHTS assay for small molecule agonists of the antioxidant response element (ARE) signaling pathway (AID 651741; active = well fitted activation curve with a large enough effect in the signal ratio; the % refers to the signal ratio; also: potency is read from the fitted curve at half-maximal effect)
In short: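 Compounds in DMSO are pinned onto HepG2 ARE-bla cells (2,000/well) that were preincubated 5 h; plates stay 16 h at 37 C, then beta-lactamase activity is detected with LiveBLAzer B/G substrate by fluorescence.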

[8] = qHTS assay for environmental chemicals that activate the Aryl hydrocarbon Receptor (AhR) signaling pathway (AID 651777; active = well fitted curve in the direction sought with a large enough effect; an effect the other way counts as inactive or inconclusive; also: % of control where 0% means no effect; nearly all actives have a fitted effect of over 15% in size); details: 1A2-DRE human hepatoma cells, luciferase, 24 h; activation: stronger effect = higher value
In short: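 Stable CYP1A2 promoter/DRE-luciferase human hepatoma line treated 24 hr; One-Glo luminescence, 30 min RT.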

[9] = biological target: Peroxisome proliferator-activated receptor alpha (Homo sapiens) (UniProt Q07869); test: qHTS assay for small molecule agonists of the peroxisome proliferator-activated receptor alpha (PPARalpha) signaling pathway (AID 651778; active = well fitted curve in the direction sought with a large enough effect; an effect the other way counts as inactive or inconclusive; also: % of control where 0% means no effect); details: PathHunter PPARalpha complementation, chemiluminescence, 6 h; max response: stronger effect = higher value
In short: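 Cells plated at 2,000/well and held overnight at 37 C, 5% CO2, then compound added by pin tool for 6 hr; after PathHunter detection reagent and 60 min at room temperature, chemiluminescence from enzyme complementation was read.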

[10] = qHTS assay for small molecule agonists of the antioxidant response element (ARE) signaling pathway measured by Nrf2-dependant transcriptional activity - cell viability counter screen (AID 720653; active = well fitted curve in the direction sought with a large enough effect in the repeat runs; an effect the other way counts as inactive or inconclusive; also: potency is read from the fitted curve at half-maximal effect); details: ARE-bla HepG2 viability, CellTiter-Glo ATP luminescence, 16 h; max response: stronger effect = lower value
In short: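 ARE-bla HepG2 cells (2,000/well) rested 5 hrs at 37C/5% CO2, then exposed to compounds in DMSO for 16 hrs. Viability was read in the same wells as intracellular ATP by luminescence, 30 min at room temperature after reagent addition.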

[11] = qHTS assay for cell viability of HEK293 cells (AID 743288; active = well fitted curve in the direction sought with a large enough effect; an effect the other way counts as inactive or inconclusive; also: nearly all actives have a fitted effect of over 50% in size; also: potency is read from the fitted curve at half-maximal effect; as to max response: % is scaled to controls: 0 for no effect and ±100 for the full control effect); details: ATP luminescence (CellTiter-Glo), 18 h; max response: stronger effect = lower value
In short: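 Parental HEK293 cells, 2,000 per well, preincubated at least 5 h at 37 C, then exposed to compounds in DMSO for 18 h at 37 C. Viability by CellTiter-Glo ATP luminescence after 30 min at room temperature.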

[12] = qHTS assay for cell viability of the p53RE-bla HCT-116 cell line (AID 743292; active = well fitted curve in the direction sought with a large enough effect; an effect the other way counts as inactive or inconclusive; also: potency is read from the fitted curve at half-maximal effect; nearly all actives have a fitted effect of over 55% in size)
In short: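 Readout: CellTiter-Glo luminescence after 30 min RT. Treatment: compounds in DMSO, 16 h, 37 C. Cells: CellSensor p53RE-bla HCT-116, 4,000/well, preincubated 5 h.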

[13] = biological target: Vitamin D3 receptor (Homo sapiens) (UniProt P11473); test: qHTS assay for small molecule agonists of vitamin D receptor signaling (AID 588543);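 also: 0% = DMSO basal and 100% = reference agonist control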
In short: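 VDR-UAS-bla HEK293T cells, 2000/well, 2% charcoal-stripped FBS; compound titration 16 h at 37 C; CCF4 beta-lactamase ratio read. Normalized to 50 nM 1-alpha,25-dihydroxyvitamin D3 (100%) and DMSO; Hill fit gives EC50, efficacy.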

[14] = biological target: Thyroid hormone receptor beta (Homo sapiens) (UniProt P10828); test: qHTS assay for small molecule agonists of thyroid hormone receptor beta signaling (AID 588545)
In short: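 Cells (2500/well) were seeded, incubated 4 hrs at 37 C, dosed with a compound series, incubated 18 hrs, loaded with CCF4 dye for 2 hrs at RT, then read for fluorescence. Data were scaled between DMSO (0%) and 10 nM T3 (100%).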

[15] = biological target: Thyroid hormone receptor beta (Homo sapiens) (UniProt P10828); test: qHTS assay for small molecule antagonists of thyroid hormone receptor beta signaling (AID 588547; active = well fitted inhibition curve with a large enough effect in the signal ratio, with a control signal flat, not every such curve was filed as active; the % refers to the signal ratio;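 also: cells stimulated with 0.4 nM T3 agonist during compound exposure; series mostly up to about 77 µM; % is scaled to controls: 0 for no effect and ±100 for the full control effect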); details: TR-UAS-bla HEK293, beta-lactamase ratio, antagonist mode, 18 h
In short: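 TR-UAS-bla GripTite HEK293 cells in 2% charcoal/dextran FBS medium were preincubated 4 h at 37 C, given compound (0.59 nM to 92 uM) plus 0.4 nM T3 (final) for 18 h, then CCF4 for 2 h at RT; Hill fit gave IC50.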

[16] = qHTS assay for small molecule agonists of the antioxidant response element (ARE) signaling pathway measured by Nrf2-dependant transcriptional activity (AID 720636; active = well fitted curve in the direction sought with a large enough effect in the repeat runs; an effect the other way counts as inactive or inconclusive;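 also: HepG2 cells with an ARE-driven luciferase reporter; % of control where 0% means no effect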)
In short: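 Reporter gene assay, HepG2 ARE-luc: 16 hr compound, 37 C, 5% CO2; read-out luciferase luminescence.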

Chain of Peroxisome proliferator-activated receptor delta (Homo sapiens) (Q03181 whole entry, looked up): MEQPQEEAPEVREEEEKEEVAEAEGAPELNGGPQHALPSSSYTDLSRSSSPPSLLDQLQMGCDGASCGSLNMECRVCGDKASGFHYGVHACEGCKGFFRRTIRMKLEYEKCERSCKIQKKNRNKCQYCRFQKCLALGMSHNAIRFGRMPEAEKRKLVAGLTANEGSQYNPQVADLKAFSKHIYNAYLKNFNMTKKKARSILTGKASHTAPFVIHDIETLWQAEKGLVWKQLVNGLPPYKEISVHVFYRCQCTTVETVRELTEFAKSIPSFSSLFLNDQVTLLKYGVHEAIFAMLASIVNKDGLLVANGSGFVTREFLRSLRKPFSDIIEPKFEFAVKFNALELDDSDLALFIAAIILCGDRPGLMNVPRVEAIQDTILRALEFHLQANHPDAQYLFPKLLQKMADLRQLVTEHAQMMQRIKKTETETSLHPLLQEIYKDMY
Chain of Bile acid receptor (Homo sapiens) (Q96RI1 whole entry, looked up): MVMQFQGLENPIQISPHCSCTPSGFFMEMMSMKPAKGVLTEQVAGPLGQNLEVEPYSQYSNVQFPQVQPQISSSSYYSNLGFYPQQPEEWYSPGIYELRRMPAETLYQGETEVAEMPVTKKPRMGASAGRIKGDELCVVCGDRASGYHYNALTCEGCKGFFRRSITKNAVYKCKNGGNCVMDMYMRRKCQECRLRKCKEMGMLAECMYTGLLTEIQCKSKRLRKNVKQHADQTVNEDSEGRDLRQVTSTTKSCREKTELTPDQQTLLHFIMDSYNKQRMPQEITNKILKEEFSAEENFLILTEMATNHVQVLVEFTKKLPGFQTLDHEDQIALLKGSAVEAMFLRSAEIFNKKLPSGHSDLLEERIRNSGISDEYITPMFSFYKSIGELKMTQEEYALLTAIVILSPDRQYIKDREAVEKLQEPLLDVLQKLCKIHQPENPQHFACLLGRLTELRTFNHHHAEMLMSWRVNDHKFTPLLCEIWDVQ
Chain of Glucocorticoid receptor (Homo sapiens) (P04150 whole entry, looked up): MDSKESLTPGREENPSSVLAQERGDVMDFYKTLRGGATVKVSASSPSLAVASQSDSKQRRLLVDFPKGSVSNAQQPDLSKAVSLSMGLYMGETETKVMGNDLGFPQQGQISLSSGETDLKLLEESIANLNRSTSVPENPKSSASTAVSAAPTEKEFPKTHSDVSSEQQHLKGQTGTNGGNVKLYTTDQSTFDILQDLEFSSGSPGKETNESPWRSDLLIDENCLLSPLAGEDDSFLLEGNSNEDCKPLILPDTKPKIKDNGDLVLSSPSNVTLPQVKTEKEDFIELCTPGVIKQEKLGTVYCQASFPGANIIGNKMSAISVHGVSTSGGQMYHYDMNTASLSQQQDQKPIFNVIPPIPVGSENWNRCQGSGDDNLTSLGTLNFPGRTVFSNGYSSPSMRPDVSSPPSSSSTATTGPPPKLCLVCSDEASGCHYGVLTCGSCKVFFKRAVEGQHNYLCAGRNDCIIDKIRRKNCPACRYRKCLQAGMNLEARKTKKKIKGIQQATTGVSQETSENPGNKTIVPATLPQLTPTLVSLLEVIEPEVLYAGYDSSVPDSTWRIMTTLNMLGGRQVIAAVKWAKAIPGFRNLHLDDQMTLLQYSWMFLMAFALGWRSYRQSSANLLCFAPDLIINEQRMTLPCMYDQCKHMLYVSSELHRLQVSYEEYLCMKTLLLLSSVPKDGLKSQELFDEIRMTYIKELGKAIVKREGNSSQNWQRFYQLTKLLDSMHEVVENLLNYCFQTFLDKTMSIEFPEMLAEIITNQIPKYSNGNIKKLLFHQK
Chain of Thyroid hormone receptor beta (Homo sapiens) (P10828 whole entry, looked up): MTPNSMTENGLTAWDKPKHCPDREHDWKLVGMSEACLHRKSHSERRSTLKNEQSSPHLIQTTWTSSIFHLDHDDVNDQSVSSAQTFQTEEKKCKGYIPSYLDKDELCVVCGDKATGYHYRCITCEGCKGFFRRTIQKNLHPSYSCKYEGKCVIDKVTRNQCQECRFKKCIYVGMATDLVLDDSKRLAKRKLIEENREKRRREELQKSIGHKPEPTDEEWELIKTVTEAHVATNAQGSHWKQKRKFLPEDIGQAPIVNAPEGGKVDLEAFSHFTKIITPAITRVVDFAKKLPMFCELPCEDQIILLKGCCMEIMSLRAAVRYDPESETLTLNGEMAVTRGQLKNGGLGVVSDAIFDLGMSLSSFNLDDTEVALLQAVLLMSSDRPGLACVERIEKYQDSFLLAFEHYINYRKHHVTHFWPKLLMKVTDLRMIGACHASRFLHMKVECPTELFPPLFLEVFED
Chain of Vitamin D3 receptor (Homo sapiens) (P11473 whole entry, looked up): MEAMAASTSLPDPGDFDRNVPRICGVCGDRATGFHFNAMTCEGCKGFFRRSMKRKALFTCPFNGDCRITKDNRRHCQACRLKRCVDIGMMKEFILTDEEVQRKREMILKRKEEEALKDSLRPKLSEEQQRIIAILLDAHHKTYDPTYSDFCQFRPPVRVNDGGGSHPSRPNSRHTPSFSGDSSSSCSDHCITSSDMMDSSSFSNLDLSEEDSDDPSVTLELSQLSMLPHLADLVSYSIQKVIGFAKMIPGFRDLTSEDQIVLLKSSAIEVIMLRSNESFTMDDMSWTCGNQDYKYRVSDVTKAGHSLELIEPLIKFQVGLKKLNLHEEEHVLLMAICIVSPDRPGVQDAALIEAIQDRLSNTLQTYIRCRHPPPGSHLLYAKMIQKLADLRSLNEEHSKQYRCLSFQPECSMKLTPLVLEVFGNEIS
Chain of Peroxisome proliferator-activated receptor alpha (Homo sapiens) (Q07869 whole entry, looked up): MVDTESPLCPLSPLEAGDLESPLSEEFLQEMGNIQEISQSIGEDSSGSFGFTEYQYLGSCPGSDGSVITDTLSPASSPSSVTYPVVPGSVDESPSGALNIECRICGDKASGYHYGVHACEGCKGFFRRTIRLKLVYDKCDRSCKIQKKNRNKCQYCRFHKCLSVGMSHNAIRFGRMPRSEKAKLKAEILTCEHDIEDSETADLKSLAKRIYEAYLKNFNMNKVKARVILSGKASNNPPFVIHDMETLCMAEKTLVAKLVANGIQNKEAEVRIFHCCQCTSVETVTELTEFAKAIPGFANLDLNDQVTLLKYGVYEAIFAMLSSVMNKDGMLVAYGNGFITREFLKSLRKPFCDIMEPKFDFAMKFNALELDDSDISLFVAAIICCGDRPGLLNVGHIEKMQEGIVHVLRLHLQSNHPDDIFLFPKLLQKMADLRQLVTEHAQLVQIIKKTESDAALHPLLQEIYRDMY
Chain of Retinoic acid receptor RXR-alpha (Homo sapiens) (P19793 whole entry, looked up): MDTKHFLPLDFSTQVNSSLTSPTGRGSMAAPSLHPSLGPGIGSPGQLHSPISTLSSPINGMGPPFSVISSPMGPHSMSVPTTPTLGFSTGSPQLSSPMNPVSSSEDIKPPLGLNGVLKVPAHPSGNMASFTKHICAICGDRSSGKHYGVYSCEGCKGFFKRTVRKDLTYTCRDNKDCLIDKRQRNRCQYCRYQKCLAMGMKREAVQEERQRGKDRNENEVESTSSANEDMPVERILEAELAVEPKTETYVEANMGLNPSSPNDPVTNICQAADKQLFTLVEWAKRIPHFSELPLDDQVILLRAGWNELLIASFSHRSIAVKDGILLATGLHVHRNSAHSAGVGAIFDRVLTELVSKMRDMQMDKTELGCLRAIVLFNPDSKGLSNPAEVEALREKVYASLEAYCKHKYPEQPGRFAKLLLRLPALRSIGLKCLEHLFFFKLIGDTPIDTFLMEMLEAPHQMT

S=C1NC=NC2N=CNC12 (stereo not given)
inactive: activation [1] -5.16%

OCC(CO)(CO)COCC(CO)(CO)CO
inactive: activation [1] -6.39%

C=C(C)C(=O)OCC(CC)(COC(=O)C(=C)C)COC(=O)C(=C)C
inactive: activation [1] -1.88% | outcome [2]

CCC[CH2][Sn]([CH2]CCC)([CH2]CCC)[O][Sn]([CH2]CCC)([CH2]CCC)[CH2]CCC
-23.3%: max response [5]
active: Potency [4] 22.4 µM | Potency [6] 0.355 µM | Potency [7] 27.3 µM | Potency [10] 22.4 µM | Potency [11] 31.6 µM | Potency [12] 22.4 µM
inactive: activation [1] 0.0431% | activation [3] 3.22% | activation [8] 0.111% | max response [9] 5.55%

CNc1ccc(O)cc1
inactive: activation [1] 3.85% | outcome [2]

CSC1=N[C@@](C)(c2ccccc2)C(=O)N1Nc1ccccc1
25.5%: max response [5]
active: Potency [7] 6.86 µM
inactive: activation [1] 1.54% | activation [3] 0.812% | outcome [2] | outcome [13] | Potency [6] | Potency [14] | activity change % (negative = inhibition) [15] -28.6% | activation [8] -5.24% | max response [9] -0.163% | Potency [16] | max response [11] -18%
